Most compounds without a hit are left out; they make up all but 3.9% or so of the library.
Autofluor counter = counter-screen for toxin protease inhibitors: compound fluorescence; compound autofluorescence counterscreen, microsphere flow cytometry; stronger effect = higher value; fluorescence intensity (no concentration beside the values); actives 3.1% (n = 360,000); AID 624483; in the data active = fluorescence intensity above about 16000; inconclusive = no clear call, values can overlap the other calls
BoNT F protease = BoNT F light chain protease inhibition; inhibition, % at 10 µM; actives 0.22% (n = 360,000); AID 588497; Multiplex microsphere protease cleavage assay, flow cytometry; in the data active = inhibition above about 35%, passing the limit was not always enough; inconclusive = no clear call, values can overlap the other calls
BoNT-A LC inh2 = inhibitors of Botulinum neurotoxin A light chain protease. multiplex microsphere protease substrate cleavage, flow cytometry. actives 0.17% (n = 360,000). inhibition, % at 10 µM. AID 588499
3CLpro inhibitor = SARS-CoV 3CLpro protease inhibition; AID 1706; actives 0.14% (n = 290,000); recombinant SARS-CoV 3CLpro, quenched FRET peptide cleavage; P0C6X7; inhibition, % at 6 µM; in the data active = inhibition above about 12%
Anthrax LF prot = blocks Bacillus anthracis lethal factor protease | P15917 | multiplex microsphere protease cleavage assay, LF | inhibition, % at 10 µM | actives 0.12% (n = 360,000) | AID 588501
Target sequence (P15917 whole entry, looked up): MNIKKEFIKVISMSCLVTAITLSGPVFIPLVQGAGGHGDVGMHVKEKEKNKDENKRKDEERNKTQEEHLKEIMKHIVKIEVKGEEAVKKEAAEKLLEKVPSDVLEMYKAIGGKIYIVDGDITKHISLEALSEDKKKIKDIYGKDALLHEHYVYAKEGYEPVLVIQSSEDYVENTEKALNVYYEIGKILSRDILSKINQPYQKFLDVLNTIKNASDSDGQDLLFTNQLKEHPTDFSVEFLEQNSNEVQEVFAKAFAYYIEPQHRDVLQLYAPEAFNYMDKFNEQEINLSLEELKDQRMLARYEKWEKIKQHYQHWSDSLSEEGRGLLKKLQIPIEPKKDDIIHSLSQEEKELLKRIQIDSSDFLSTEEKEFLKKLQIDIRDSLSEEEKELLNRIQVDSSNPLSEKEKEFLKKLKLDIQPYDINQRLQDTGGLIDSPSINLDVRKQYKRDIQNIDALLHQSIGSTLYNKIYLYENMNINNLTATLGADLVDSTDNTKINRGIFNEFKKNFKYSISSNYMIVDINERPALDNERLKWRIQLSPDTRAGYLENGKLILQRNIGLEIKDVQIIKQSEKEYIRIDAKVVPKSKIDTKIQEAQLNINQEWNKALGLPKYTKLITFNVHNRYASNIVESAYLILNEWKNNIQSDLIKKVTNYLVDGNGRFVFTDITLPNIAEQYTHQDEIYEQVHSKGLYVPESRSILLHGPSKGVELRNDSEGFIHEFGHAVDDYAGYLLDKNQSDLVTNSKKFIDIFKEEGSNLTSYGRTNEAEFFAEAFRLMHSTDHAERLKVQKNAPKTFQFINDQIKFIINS
CCHF vOTU inh = CCHFV vOTU protease inhibition; Pep-AMC fluorescence; inhibition, % at 11.5 µM; actives 0.55% (n = 370,000); AID 651958; in the data active = inhibition above about 30%
Large screens that a line does not name were inactive. Rule as the data show it, unless noted: active = inhibition above about 30%; inconclusive = no clear call, values can overlap the other calls; inactive = below that.

CCC(Sc1nc(C)cc(=O)[nH]1)C(=O)Nc1nc2c(s1)CCCC2 (stereo not drawn)	Autofluor counter 22164, BoNT-A LC inh2 inconclusive
CC12CCC(C(=O)Nc3ccccc3)(C/C1=N\O)C2(C)C (stereo not drawn)	Autofluor counter 16758
COc1ccc2c(c1)CCc1c(C(=O)N3CCOCC3)noc1-2	Autofluor counter 18054
CC(=O)N[C@@H](Cc1c[nH]c2ccccc12)C(=O)OCC(=O)Nc1cc(C)on1	none (no result: 3CLpro inhibitor)
Cc1ccc(Sc2nnc(Cc3ccccc3)c3ccccc23)cc1	Autofluor counter 22795, BoNT-A LC inh2 inconclusive
O=C(CSC(=S)N1CCCC1)Nc1ccc(Br)cc1Cl	Autofluor counter inconclusive, BoNT F protease 35 (no result: 3CLpro inhibitor)
CCOc1ccc(OCC)c(NC(=O)CSc2nc3c(c(=O)n(C)c(=O)n3C)n2CC)c1	Autofluor counter 19457
CSc1ccccc1N1CCN(C(=O)Nc2ccc3c(c2)NC(=O)CO3)CC1	Autofluor counter 21233, BoNT-A LC inh2 inconclusive
O=C(NCCN1CCOCC1)c1ccc(-c2ccccc2)cc1	Autofluor counter 20391 (no result: CCHF vOTU inh)
O=S(=O)(NCCCCCNS(=O)(=O)c1ccc(F)cc1)c1ccc(F)cc1	none
CS(=O)(=O)c1ccc(N2CCOCC2)c(S(C)(=O)=O)c1	Autofluor counter 20225
Cc1ccc(NC(=O)OCC(F)(F)C(F)F)cc1NC(=O)OCC(F)(F)C(F)F	Autofluor counter 21692, BoNT-A LC inh2 inconclusive
COc1cc(CN=C(C)c2c(O)n(C)c(=O)n(C)c2=O)cc(OC)c1	none
CCOc1ccc(NC(=O)CCC(=O)NNS(=O)(=O)c2ccccc2[N+](=O)[O-])cc1	none
O=C(Nc1cccnc1)Nc1ccc(F)c(Cl)c1	Autofluor counter 23140, BoNT-A LC inh2 inconclusive
CC(C)(C)c1ccc(-c2nnc(SCC(=O)c3ccc([N+](=O)[O-])cc3)n2-c2ccc(Cl)cc2)cc1	none (no result: Autofluor counter, BoNT F protease, BoNT-A LC inh2, 3CLpro inhibitor, Anthrax LF prot)
COc1ccccc1CNC(=O)[C@@H]1CCCN1C(=O)C1CCN(S(=O)(=O)c2ccc(C)cc2)CC1	none
Cc1ccsc1C(=O)OCC(=O)NCc1cccs1	none (no result: 3CLpro inhibitor)
Cc1ccc(-c2c(NC(=O)c3ccc(F)cc3)nc3ncccn23)cc1	none (no result: Autofluor counter, BoNT F protease, BoNT-A LC inh2, 3CLpro inhibitor, Anthrax LF prot)
CC(=O)C1=C(O)C(=O)N(CCN(C)C)C1c1ccc(Cl)cc1 (stereo not drawn)	Autofluor counter 20540
O=C(c1ccco1)N1N=C(c2cccs2)CC1c1ccc(F)cc1 (stereo not drawn)	none
O=C(OCC(=O)N1CCN(C(=O)c2ccco2)CC1)c1cc(-c2cccc(Br)c2)nc2ccccc12	Autofluor counter 24517
CC(C)N1CCN(Cc2cccc(-n3cccn3)c2)CC1CCO (stereo not drawn)	none
CN(C)/C=C/C(=O)c1ccc(Cl)cc1	Autofluor counter inconclusive, BoNT-A LC inh2 inconclusive, Anthrax LF prot inconclusive
O=C(c1ccc(SCc2cccc(Br)c2)c([N+](=O)[O-])c1)N1CCN(c2ccccn2)CC1	none
CCOC(=O)Oc1ccc2c(=O)c(Oc3cc(C)cc(C)c3)coc2c1	Autofluor counter 22166, BoNT-A LC inh2 inconclusive
CNS(=O)(=O)c1cccc(C(=O)NCC(c2cccs2)N(C)C)c1 (stereo not drawn)	Autofluor counter 22234
CC1CCN(S(=O)(=O)c2ccc(NC(=O)CSc3nnnn3C)cc2)CC1	Autofluor counter 23542
COc1cccc(CNC(=O)C2(C)CCCCN2C)c1 (stereo not drawn)	none (no result: 3CLpro inhibitor)
COc1ccc(OC)c(CN2CCN(C(=O)[C@@H](NC(=O)c3cccc(C)c3)C(C)C)CC2)c1	none (no result: 3CLpro inhibitor)
CCCCNC(=O)[C@H]1C[C@H]1[C@@H](O)[C@H](CO)NC(=O)[C@H](Cc1ccccc1)NC(=O)OC(C)(C)C	none
O=C(NCc1ccccc1)NC(O)C(Cl)(Cl)Cl (stereo not drawn)	none
COc1ccc(S(=O)(=O)NCCC(=O)NCc2ccc(F)cc2)cc1	Autofluor counter 19366
CCOc1ccc2cc(C#N)c(SCC(=O)N3CCC(C)CC3)nc2c1	Autofluor counter 23801
CN(Cc1ccc(Cl)c(Cl)c1)C(=O)C1CC(=O)N(c2ccc3c(c2)OCCO3)C1 (stereo not drawn)	none (no result: 3CLpro inhibitor)
O=C(CCN1C(=O)c2ccccc2C1=O)c1cnc[nH]1	none (no result: 3CLpro inhibitor)
C[C@H](CO)N1C[C@H](C)[C@@H](CN(C)C(=O)c2ccccc2)OCc2cn(nn2)CCCC1=O	none (no result: 3CLpro inhibitor)
COc1cc(OC)cc(C(=O)Nc2ncc3c(n2)CC(C)CC3=O)c1 (stereo not drawn)	none
CCOC(=O)c1sc(NS(=O)(=O)c2ccccc2)nc1C	none
NC(=O)CSCc1cccc(Br)c1	none
Cn1cnnc1SCC(=O)Nc1ccc2nc(SCc3cccc4ccccc34)sc2c1	none
O=C(NCCCN1CCOCC1)c1cc(-c2ccc(F)cc2)on1	Autofluor counter 18525
Cc1ccc2c(=O)n3c(nc2c1)C(Cc1ccccc1)NC(=O)c1ccc(Cl)cc1-3 (stereo not drawn)	none (no result: Autofluor counter, BoNT F protease, BoNT-A LC inh2, 3CLpro inhibitor, Anthrax LF prot)
CCCNC(=O)COc1ccc2c(=O)c(Oc3ccccc3F)coc2c1	none
CCCNC(=O)C1(C)CCN(C(=O)c2ccccc2OC)C1 (stereo not drawn)	none (no result: 3CLpro inhibitor)
COc1ccccc1C(=O)NCCCn1cc(Br)c(C)n1	Autofluor counter 18046, BoNT-A LC inh2 inconclusive (no result: CCHF vOTU inh)
COc1cc(-n2c(C)nc3cccnc32)c(Cl)cc1C(=O)O	none
Cc1cc(-c2n[nH]c(=S)n2N=Cc2cccc(Oc3ccccc3)c2)n[nH]1	none (no result: Autofluor counter, BoNT F protease, BoNT-A LC inh2, 3CLpro inhibitor, Anthrax LF prot)
Cc1cc(C)c(C(N)=O)c(NC(=O)Nc2ccccc2)n1	Autofluor counter 22860
CC(=O)Cn1c2ccccc2n2nc(CCC(=O)O)c(=O)nc12	none
Cc1cc(C(=O)CSc2nnc(CCC(N)=O)n2C)c(C)n1C1CC1	none (no result: 3CLpro inhibitor)
O=C(CCS(=O)(=O)Cc1ccccc1)N1CCN(c2ccccc2)CC1	BoNT-A LC inh2 inconclusive
O=C(Nc1ccc(S(=O)(=O)NC2=NCCCCC2)cc1)c1cc(F)c(F)cc1Cl	none (no result: Autofluor counter, BoNT F protease, BoNT-A LC inh2, 3CLpro inhibitor, Anthrax LF prot)
Nc1ccccc1-c1nc2ccccc2[nH]1	Autofluor counter 22286
COC(=O)c1ccc(/C=N\N2CCN(Cc3ccc(C)cc3)CC2)cc1	Autofluor counter 16594, BoNT-A LC inh2 inconclusive
O=C(O)c1cc(S(=O)(=O)N2CCN(S(=O)(=O)c3ccc4ccccc4c3)CC2)ccc1Br	none (no result: 3CLpro inhibitor)
CCN(c1ccc(OCC(=O)OCC(=O)Nc2ccc(F)c(F)c2F)cc1)S(=O)(=O)c1ccccc1	none (no result: CCHF vOTU inh)
CC(C)C(NS(=O)(=O)c1ccc2c(c1)C(C)(C)C(=O)N2C)C(=O)NCc1ccc(F)cc1 (stereo not drawn)	none
O=C(CSCc1ccccc1Cl)Nc1ccc2c(c1)OCCO2	Autofluor counter 20949, BoNT-A LC inh2 inconclusive
O=c1nc2sc3ccccc3n2c(=O)n1-c1ccc(Cl)cc1	none
COc1ccc(-c2cc3ccccc3oc2=O)cc1NC(=O)c1ccc([N+](=O)[O-])o1	Autofluor counter 23372
CCOc1c(CNCCCSc2nc(C)cc(C)n2)cccc1OC	none
COc1cc2c(cc1OC)C(c1ccc(-c3ccccc3Cl)o1)=NCC2	Autofluor counter 20487
CN(Cc1ccccc1)C(=O)c1cc(-c2ccc(Br)cc2)on1	Autofluor counter 23868
O=C(O)CCCC(=O)Nc1ccc(Br)cc1	Autofluor counter 23089
Cn1nnnc1SCc1ccc(C(=O)Nc2nccs2)cc1	Autofluor counter 24214
Cc1ccc(-c2nc(CSCC(=O)NCCN3CCN(Cc4ccccc4)CC3)c(C)o2)cc1	Autofluor counter 17085

Screens (PubChem BioAssay)
